For 35 molecules, binding signal results are on record in paper PMC9911399, “Two distinct binding modes provide the RNA-binding protein RbFox with extraordinary sequence specificity”.

To fix the notation:
T1: RBFOX1 RRM (Homo sapiens, UniProt Q9NWB1 109-208)
T1 sequence: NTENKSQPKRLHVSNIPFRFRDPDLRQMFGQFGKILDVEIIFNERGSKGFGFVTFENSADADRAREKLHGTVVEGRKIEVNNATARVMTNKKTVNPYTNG

B1: UGACACA (DNA:RNA)
RNA: GGGAGACCGGAAUUCAGAUUGUCCUGACACAUUAAAUCCCGUCGUAGCCACCA
DNA 1: CAATCTGAATTCCGGTCTCCC
DNA 2: TGGTGGCTACGACGGGATT
B2: AAUCAAU (DNA:RNA)
RNA: B1 RNA with U25A, G26A, A27U, C30A, A31U
DNA 1: CAATCTGAATTCCGGTCTCCC
DNA 2: TGGTGGCTACGACGGGATT
B3: GAAAAUG (DNA:RNA)
RNA: B1 RNA with U25G, G26A, C28A, C30U, A31G
DNA 1: CAATCTGAATTCCGGTCTCCC
DNA 2: TGGTGGCTACGACGGGATT
B4: CCUGCUU (DNA:RNA)
RNA: GGGAGACCGGAAUUCAGAUUGUCCCCUGCUUUUAAAUCCCGUCGUAGCCACCA
DNA 1: CAATCTGAATTCCGGTCTCCC
DNA 2: TGGTGGCTACGACGGGATT
B5: AUGUAGU (DNA:RNA)
RNA: B4 RNA with C25A, C26U, U27G, G28U, C29A, U30G
DNA 1: CAATCTGAATTCCGGTCTCCC
DNA 2: TGGTGGCTACGACGGGATT
B6: UAUUUGU (DNA:RNA)
RNA: B4 RNA with C25U, C26A, G28U, C29U, U30G
DNA 1: CAATCTGAATTCCGGTCTCCC
DNA 2: TGGTGGCTACGACGGGATT
B7: CACGCGU (DNA:RNA)
RNA: B4 RNA with C26A, U27C, U30G
DNA 1: CAATCTGAATTCCGGTCTCCC
DNA 2: TGGTGGCTACGACGGGATT
B8: GUUAUGC (DNA:RNA)
RNA: B4 RNA with C25G, C26U, G28A, C29U, U30G, U31C
DNA 1: CAATCTGAATTCCGGTCTCCC
DNA 2: TGGTGGCTACGACGGGATT
B9: GCCAUGC (DNA:RNA)
RNA: B4 RNA with C25G, U27C, G28A, C29U, U30G, U31C
DNA 1: CAATCTGAATTCCGGTCTCCC
DNA 2: TGGTGGCTACGACGGGATT
B10: GUCAUGC (DNA:RNA)
RNA: GGGAGACCGGAAUUCAGAUUGUCCGUCAUGCUUAAAUCCCGUCGUAGCCACCA
DNA 1: CAATCTGAATTCCGGTCTCCC
DNA 2: TGGTGGCTACGACGGGATT
B11: GAAUGCU (DNA:RNA)
RNA: B1 RNA with U25G, G26A, C28U, A29G, A31U
DNA 1: CAATCTGAATTCCGGTCTCCC
DNA 2: TGGTGGCTACGACGGGATT
B12: GUAUGCU (DNA:RNA)
RNA: B10 RNA with C27A, A28U, U29G, G30C, C31U
DNA 1: CAATCTGAATTCCGGTCTCCC
DNA 2: TGGTGGCTACGACGGGATT
B13: GCAUUGC (DNA:RNA)
RNA: B10 RNA with U26C, C27A, A28U
DNA 1: CAATCTGAATTCCGGTCTCCC
DNA 2: TGGTGGCTACGACGGGATT
B14: GGCAUGC (DNA:RNA)
RNA: B10 RNA with U26G
DNA 1: CAATCTGAATTCCGGTCTCCC
DNA 2: TGGTGGCTACGACGGGATT
B15: CGCAUGC (DNA:RNA)
RNA: B10 RNA with G25C, U26G
DNA 1: CAATCTGAATTCCGGTCTCCC
DNA 2: TGGTGGCTACGACGGGATT
B16: GCAUGCU (DNA:RNA)
RNA: B4 RNA with C25G, U27A, G28U, C29G, U30C
DNA 1: CAATCTGAATTCCGGTCTCCC
DNA 2: TGGTGGCTACGACGGGATT
B17: UGAGAAA (DNA:RNA)
RNA: B1 RNA with C28G, C30A
DNA 1: CAATCTGAATTCCGGTCTCCC
DNA 2: TGGTGGCTACGACGGGATT
B18: UCCUACG (DNA:RNA)
RNA: B1 RNA with G26C, A27C, C28U, A31G
DNA 1: CAATCTGAATTCCGGTCTCCC
DNA 2: TGGTGGCTACGACGGGATT
B19: AACCACA (DNA:RNA)
RNA: B1 RNA with U25A, G26A, A27C
DNA 1: CAATCTGAATTCCGGTCTCCC
DNA 2: TGGTGGCTACGACGGGATT
B20: ACAUAGU (DNA:RNA)
RNA: B4 RNA with C25A, U27A, G28U, C29A, U30G
DNA 1: CAATCTGAATTCCGGTCTCCC
DNA 2: TGGTGGCTACGACGGGATT
B21: CGCCAUA (DNA:RNA)
RNA: B1 RNA with U25C, A27C, C30U
DNA 1: CAATCTGAATTCCGGTCTCCC
DNA 2: TGGTGGCTACGACGGGATT
B22: AUUUUUA (DNA:RNA)
RNA: B4 RNA with C25A, C26U, G28U, C29U, U31A
DNA 1: CAATCTGAATTCCGGTCTCCC
DNA 2: TGGTGGCTACGACGGGATT
B23: UGUUCCG (DNA:RNA)
RNA: B1 RNA with A27U, C28U, A29C, A31G
DNA 1: CAATCTGAATTCCGGTCTCCC
DNA 2: TGGTGGCTACGACGGGATT
B24: ACGCACG (DNA:RNA)
RNA: B1 RNA with U25A, G26C, A27G, A31G
DNA 1: CAATCTGAATTCCGGTCTCCC
DNA 2: TGGTGGCTACGACGGGATT
B25: GCACGAU (DNA:RNA)
RNA: B4 RNA with C25G, U27A, G28C, C29G, U30A
DNA 1: CAATCTGAATTCCGGTCTCCC
DNA 2: TGGTGGCTACGACGGGATT
B26: UCGUCCG (DNA:RNA)
RNA: B4 RNA with C25U, U27G, G28U, U30C, U31G
DNA 1: CAATCTGAATTCCGGTCTCCC
DNA 2: TGGTGGCTACGACGGGATT
B27: GCACGAG (DNA:RNA)
RNA: B1 RNA with U25G, G26C, A29G, C30A, A31G
DNA 1: CAATCTGAATTCCGGTCTCCC
DNA 2: TGGTGGCTACGACGGGATT
B28: UCGCACG (DNA:RNA)
RNA: B1 RNA with G26C, A27G, A31G
DNA 1: CAATCTGAATTCCGGTCTCCC
DNA 2: TGGTGGCTACGACGGGATT
B29: GCACGUA (DNA:RNA)
RNA: B1 RNA with U25G, G26C, A29G, C30U
DNA 1: CAATCTGAATTCCGGTCTCCC
DNA 2: TGGTGGCTACGACGGGATT
B30: GCACGUG (DNA:RNA)
RNA: B4 RNA with C25G, U27A, G28C, C29G, U31G
DNA 1: CAATCTGAATTCCGGTCTCCC
DNA 2: TGGTGGCTACGACGGGATT
B31: GCACGAA (DNA:RNA)
RNA: B1 RNA with U25G, G26C, A29G, C30A
DNA 1: CAATCTGAATTCCGGTCTCCC
DNA 2: TGGTGGCTACGACGGGATT
B32: CCGCACG (DNA:RNA)
RNA: B1 RNA with U25C, G26C, A27G, A31G
DNA 1: CAATCTGAATTCCGGTCTCCC
DNA 2: TGGTGGCTACGACGGGATT
B33: UCGCACC (DNA:RNA)
RNA: B1 RNA with G26C, A27G, A31C
DNA 1: CAATCTGAATTCCGGTCTCCC
DNA 2: TGGTGGCTACGACGGGATT
B34: CGCACCG (DNA:RNA)
RNA: B4 RNA with C26G, U27C, G28A, U30C, U31G
DNA 1: CAATCTGAATTCCGGTCTCCC
DNA 2: TGGTGGCTACGACGGGATT
B35: GCACACG (DNA:RNA)
RNA: B1 RNA with U25G, G26C, A31G
DNA 1: CAATCTGAATTCCGGTCTCCC
DNA 2: TGGTGGCTACGACGGGATT

Substitutions are numbered along the chain they refer to; changes in the protein carry UniProt numbers. In all, about 16,000 sequences were measured (“ka relative to ugcaugu”: median about 0.0091, highest 2% from about 0.032 on). For the sample, the highest values were picked, then their nearest neighbours and some sequences at random.

The test concerns the target T1, RBFOX1 RRM. Description: EMSA; HiTS-Eq, 1 nM pool, 10 min; buffer printed only for the single-RNA assays: 10 mM Tris pH 7.5, 150 mM NaCl, 3.4 mM EDTA, 0.001% NP-40, 30 C. The note with it: tags: His6 N-terminal (pET28a); label: 5' 32P. The procedure, abridged: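 Relative association constants, normalised to the cognate motif, were derived by comparing read counts of each RNA species with those of the control reaction. The RNA sequenced was the free fraction, separated by 8% native PAGE after a 10 min equilibration in 50 µL of 1 nM 5′-radiolabelled RNA (7 randomized nucleotides) with increasing concentrations of purified wild-type or mutant RbFox RRM.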
Turning to B1, the binding signal was 0.00643 KA relative to UGCAUGU.
In the case of B2, the binding signal was 0.000959 KA relative to UGCAUGU.
Regarding B3, the binding signal is 0.00709 KA relative to UGCAUGU.
As to B4, the binding signal is 0.0137 KA relative to UGCAUGU.
For B5, the binding signal is 0.00813 KA relative to UGCAUGU.
Regarding B6, the binding signal was 0.0237 KA relative to UGCAUGU.
As to B7, the binding signal was 0.00634 KA relative to UGCAUGU.
For the molecule B8, the binding signal is 0.0151 KA relative to UGCAUGU.
With B9, the binding signal is 0.0131 KA relative to UGCAUGU.
For the molecule B10, the binding signal is 0.0144 KA relative to UGCAUGU.
Take B11: the binding signal is 0.0201 KA relative to UGCAUGU.
Regarding B12, the binding signal was 0.018 KA relative to UGCAUGU.
In the case of B13, the binding signal is 0.0184 KA relative to UGCAUGU.
Take B14: the binding signal is 0.627 KA relative to UGCAUGU.
B15: the binding signal is 0.895 KA relative to UGCAUGU.
With B16, the binding signal is 0.779 KA relative to UGCAUGU.
For B17, the binding signal was 0.016 KA relative to UGCAUGU.
Take B18: the binding signal is 0.00598 KA relative to UGCAUGU.
B19: the binding signal was 0.00121 KA relative to UGCAUGU.
The same measure for B20: 0.00187 KA relative to UGCAUGU; for B21: 0.00265 KA relative to UGCAUGU.
Turning to B22, the binding signal was 0.00169 KA relative to UGCAUGU.
The same measure for B23: 0.0186 KA relative to UGCAUGU; for B24: 0.0314 KA relative to UGCAUGU; for B25: 0.0227 KA relative to UGCAUGU.
Regarding B26, the binding signal was 0.016 KA relative to UGCAUGU.
Regarding B27, the binding signal was 0.0362 KA relative to UGCAUGU.
Turning to B28, the binding signal was 0.0586 KA relative to UGCAUGU.
For B29, the binding signal is 0.0281 KA relative to UGCAUGU.
The same measure for B30: 0.0821 KA relative to UGCAUGU; for B31: 0.0197 KA relative to UGCAUGU; for B32: 0.0481 KA relative to UGCAUGU.
The same measure for B33: 0.0108 KA relative to UGCAUGU; for B34: 0.00744 KA relative to UGCAUGU; for B35: 0.00843 KA relative to UGCAUGU.
